Pf growth 48h = Primary qHTS for delayed death inhibitors of the malarial parasite plastid, 48 hour incubation. P. falciparum luciferase growth in erythrocytes, 48 h. Potency, µM (top dose mostly 28.7 µM), inactives show at the highest dose activity change, negative = inhibition, most hits filed as inhibitors. actives 5.9% (n = 310,000). AID 504832, 2011; active means well fitted inhibition curve with a large enough effect; inconclusive means small, poorly fitted or top-dose-only effect, or another doubt; inactive means no such curve, though single readings can be large or run the other way; further: potency means the concentration at half of the fitted maximal effect; on the % scale 0 is the no-effect control and ±100 the full control effect
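Parasite viability was followed by luminescence of a genomically integrated firefly luciferase. Cultures held 0.1% parasitemia at 2% hematocrit (final), incubated under 5% CO2 at 37 C.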
CHX counter = Cycloheximide Counterscreen for Small Molecule Inhibitors of Shiga Toxin. cell reporter, cycloheximide protein synthesis inhibition counterscreen. max response, %. actives 12% (n = 300,000). AID 2314, 2010; in the data active means max response mostly above about 13%, no sharp cut-off; inactive means mostly below about 14%; further: read at 38.3 µM for the half of the compounds with a filed dose; 0% is about no effect
NS1 function inh = qHTS Assay for Inhibitors of Influenza NS1 Protein Function; Potency, µM (top dose mostly 46.1 µM), for inactives: top-dose activity, positive = more growth; actives 0.4% (n = 270,000); further: potency means the concentration at half of the fitted maximal effect; actives are rising curves; nearly all actives have a fitted effect of over 50% in size
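Read-out: OD600 growth recovery of NS1-expressing budding yeast. Cells grown overnight at 30C in -URA glucose medium, washed, resuspended and diluted 1:100 in 2% galactose assay medium, pH 6.0. Same strain lacking NS1 served as positive control.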
Shiga toxin inh = A qHTS for Small Molecule Inhibitors of Shiga Toxin; inhibition, % at 38.7 µM; Vero cells, Shiga toxin protein synthesis inhibition reporter; actives 9.2% (n = 290,000); AID 2315, 2010; in the data active means inhibition mostly above about 28%, no sharp cut-off; inactive means mostly below about 43%; further: 0% is about no effect
Pf growth 96h = Primary qHTS for delayed death inhibitors of the malarial parasite plastid, 96 hour incubation; P. falciparum luciferase reporter growth, 96 h; Potency, µM (highest dose often 28.7 µM), for inactives: at the highest dose activity change, negative = inhibition, usual class: inhibitors; actives 6.9% (n = 320,000); active means well fitted inhibition curve with a large enough effect; inconclusive means small, poorly fitted or top-dose-only effect, or another doubt; inactive means no such curve, though single readings can be large or run the other way; further: potency means the concentration at half of the fitted maximal effect; on the % scale 0 is the no-effect control and ±100 the full control effect
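Two-generation exposure (96 h) targets delayed-death phenotype. Reporter parasites carrying integrated firefly luciferase, in red cells at 2% hematocrit and 0.05% parasitemia final, kept at 37 C, 5% CO2; luminescence loss indicates inhibition.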
SARS PLP yeast = qHTS of Yeast-based Assay for SARS-CoV PLP; S. cerevisiae expressing SARS-CoV PLpro, growth rescue; Potency, µM (highest dose often 32.9 µM), without a hit: at the highest dose activity, positive = growth rescue, hits mostly activators; actives 0.19% (n = 330,000); AID 485353, 2010; further: potency means the concentration at half of the fitted maximal effect; 0% is about no effect; nearly all actives have a fitted effect of over 55% in size
Starred values were filed as active, the others as inactive; ? = inconclusive; . = no result shown; [ ] = another dose, or the depositor's remark. Rows were chosen to be rich in hits. Some 21% of all compounds tested hit in one or more screens of this group. Unless noted, the call rests on the fitted dose curve.

SMILES | Pf growth 48h | CHX counter | NS1 function inh | Shiga toxin inh | Pf growth 96h | SARS PLP yeast
CC(=O)Nc1ccc(OCC(O)Cn2c3ccccc3c3ccccc32)cc1 (stereo not given) | ? | -6 | -28% | -8 | 34% | -7%
COCCN(CCOC)S(=O)(=O)c1ccc(C(=O)Nc2nnc(C3CC3)o2)cc1 | -11% | -3 | -8% | -1 | . | 1%
C(=C\c1ccccc1)/CSc1ccccn1 | 142% | 73* | . | 93* | 60% | -5%
O=C(NCCc1ccc(F)cc1)c1cc(=O)c2ccccc2o1 | 8% | 25* | . | 30 | -27% | -2%
CNC(=S)N1N=C(c2ccc(OC)cc2)CC1c1ccc(Cl)cc1Cl (stereo not given) | 12µM* | -1 | 12% | 16 | 5.9µM* | -1%
CC1(C)CC2(CCO1)OC(=O)CC2C(=O)Nc1ccccc1Cl (stereo not given) | 20% | -1 | -2% | -12 | 3% | 0%
O=C1c2ccccc2C(=O)N1/N=C/c1ccc(O)c(O)c1 | -8% | 9 | 3% | 47* | -13% | 13%
Cc1cc(C)n(C(=O)CNC(=O)c2cccs2)n1 | 11% | -5 | -7% | -8 | . | -11%
COc1cccc(NC(=O)Cn2c(=O)n(CCC(=O)NC3CCN(Cc4ccccc4)CC3)c(=O)c3ccccc32)c1 | ? | 3 | 11% | 12 | 15µM* | 0%
CCOC(=O)/C(C#N)=C/c1ccc(OCC(=O)Nc2cc(C)ccc2C)c(OC)c1 | 20% | -3 | 1% | -4 | ? | 9%
O=C(c1ccc2[nH]c(=O)c(=O)[nH]c2c1)N1CCN(Cc2ccccc2)CC1 | 5% | -9 | -8% | -8 | 1% | -1%
COc1ccccc1N1CCN(C(=O)/C=C/c2ccco2)CC1 | 4% | 28* | 4% | 37* | -20% | -5%
COc1ccc(OCCn2c(NC(=O)c3ccco3)nc3ccccc32)cc1 | ? | 20* | 4% | 68 | -33% | 1%
CC1(C)CC(=O)c2cnc(NC(=O)c3ccco3)nc2C1 | -5% | 20 | 4% | 84* | 89% | -20%
O=C(OCC#CCSc1nnc(-c2ccc(Br)cc2)o1)c1cccs1 | 41% | 13 | -19% | 37 | 7% | ?
COc1cc2ncnc(NCCCN3CCOCC3)c2cc1OC | ? | -1 | -2% | -7 | ? | 1%
COc1ccccc1C(=O)NC(=O)COC(=O)CNC(=O)c1ccccc1 | ? | . | . | . | 7% | 3%
CCC1Oc2ccc(C)cc2N(CC(=O)NCCc2ccc(OC)c(OC)c2)C1=O (stereo not given) | . | . | -18% | . | . | .
CCN(C(=O)CN1C(=O)NC2(CCCc3ccccc32)C1=O)c1ccc(F)cc1 (stereo not given) | ? | . | . | . | ? | 4%
CCc1ccc(NC(=O)c2[nH]c(C)c(C(C)=O)c2C)cc1 | -13% | 42* | -17% | 56* | -16% | -40%
Cn1c2ccccc2c(=O)c2ccc(C#Cc3ccc(N)cc3)cc21 | -25% | 26* | -18% | 20 | 9.3µM* | -29%
CSc1sc(-c2n[nH]c(=S)n2C)c2c1C=CCC2 | ? | -3 | 3% | -6 | 5.9µM* | 17%
Cc1csc(NC(=O)CSc2nnc(NC(=O)COc3ccccc3)s2)n1 | 25% | -3 | ? | 10 | -7% | 5%
O=C(CNC(=O)COc1ccccc1)NCc1cccnc1 | 28% | -5 | 1% | 12 | 23% | -6%
O=C(CS(=O)(=O)c1ccccc1)Nc1nccs1 | 5% | -1 | 5% | -3 | 0% | 2%
SMILES | Pf growth 48h | CHX counter | NS1 function inh | Shiga toxin inh | Pf growth 96h | SARS PLP yeast
O=C(NCCOc1cccc2cccnc12)c1cccs1 | 11% | 22 | . | 46* | -13%[5.75 µM] | 0%
COc1ccc(C2C3C=CCCC3(C)C(=O)N2Cc2ccccc2)cc1Cl (stereo not given) | . | 0 | . | -4 | . | .
O=C(/C=C/c1ccc2c(c1)OCO2)N1CCOCC1 | 55% | 26* | 4% | 67* | 206% | 0%
CCOC(=O)C1CCCN(C(=O)c2cnn3c(C(F)F)cc(-c4ccc(C)cc4)nc23)C1 (stereo not given) | 4.7µM* | 0 | -13% | -13 | . | -21%
Cc1ccc(NCc2nnc(SCC(=O)N3CCc4ccccc43)n2C)cc1 | -28% | -3 | -5% | -10 | 4.7µM* | 4%
O=C(Nc1ccc(CN2CCOCC2)cc1)c1ccco1 | 234% | 28* | 10% | 51* | 59% | -2%
CC1CCCCC1NC(=O)CCNS(=O)(=O)c1cc(Br)cnc1N (stereo not given) | 6% | 1 | 0% | -5 | -1% | 19%
Cc1ccc(NCC(=O)N/N=C/c2ccncc2)cc1 | 33% | 7 | -3% | 7 | ? | -2%
COc1ccc(C(=O)Nc2ccc(NC(=O)c3ccco3)cc2)cc1 | -11% | -6 | -3% | 29 | 12% | -4%
CCCC(=O)C1=C(N2CCCCC2)CC(C)(C)C(C(=O)OC)C1=O (stereo not given) | 12% | -3 | 3% | 12 | 39% | 1%
COc1cc(/C=N/NC(=O)C(N)=O)ccc1OCC(=O)N1C(C)CCCC1C (stereo not given) | -37% | -5 | . | -1 | 4% | 1%
CC(=O)c1c(C)[nH]c(C(=O)Nc2ccc(F)cc2F)c1C | 48% | 44* | -7% | 65* | 46% | -2%
Cc1c(NC(=S)NC(=O)c2sc3ccccc3c2Cl)cccc1C(=O)O | 236% | 61* | 2% | 161* | -27% | -3%
CSCc1cc(N(C)c2ccccc2)nc(-c2ccccc2)n1 | -7%[0.00184 µM] | 6 | -32% | -4 | ? | -7%
CC(C)N1CCN(Cc2ccccc2C(F)(F)F)CC1CCO (stereo not given) | 5% | -2 | 1% | -24 | -2% | 0%
c1ccc(COc2ccc3nocc3c2)cc1 | 29% | . | . | . | 0% | 4%
O=[N+]([O-])c1ccccc1/C=N/NC1=NCCCCC1 | 135% | 77* | -7% | 43* | 69% | -7%
CCOc1ccc2oc(C(=O)N3CCN(Cc4ccccc4)CC3)c(C)c2c1 | -23% | 0 | -7% | -9 | -31% | 1%
CCCOC(=O)c1ccc(Oc2coc3c(CN(CC)CC)c(O)ccc3c2=O)cc1 | ? | -1 | -16% | 10 | 12µM* | -8%
Cc1cc(NC(=O)CN(C)S(=O)(=O)c2cccc(Cl)c2)no1 | -11% | 4 | . | 14 | 52%[5.75 µM] | 1%
NNC(=O)c1cccc(O)c1 | 33% | 67* | -4% | 58* | 42% | 15%
Cc1nn2c(-c3cccnc3)ccnc2c1-c1ccccc1 | 3% | 25* | 5% | 41* | -8% | -5%
CCOc1ccc(/C=C2\CCC(C3CCCC3)C2=O)cc1OC (stereo not given) | -4% | 8 | 1% | 30 | ? | 0%
COC(=O)c1ccc(NC(=O)C2C3CCC(C3)C2C(=O)O)cc1 (stereo not given) | 5% | 4 | -9% | 12 | 39% | .
Cc1cccc(C)c1NC(=S)N(CCCN1CCOCC1)Cc1cccnc1 | -9% | -3 | . | -5 | -92% | 1%
COc1ccc(/C=C/C(=O)Oc2ccc(/C=N\NC(=O)c3ccc(F)cc3)cc2)cc1 | 2% | -4 | 9% | 4 | 0% | 13%

Source: PubChem BioAssay
